Assay [1] can be described thus: inhibitors of TNFa-induced NFkB p65 translocation, primary screen, imaging, HUVEC, MLSMR starter and 10KST1 sets (AID 438;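 active means inhibition above 20% together with a positive visual image hit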;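 further: compound added about 3h40 before a 20 min TNFalpha stimulation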;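 on inhibition: signal is the nuclear over cytoplasmic p65 intensity ratio per well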). The conditions noted are these: HUVEC TNFa-induced p65 nuclear translocation; cell count: measured here: nuclei count (cytotoxicity indicator), at 2.08 µM; inhibition: at 2 µM, stronger effect = higher value, 0% TNFa-plus-vehicle, 100% no-TNFa wells.
Assay [2] can be described thus: reduction of polyQ htt aggregates in cells – imaging, exon1htt(103Q)mCFP cells, high-content imaging, primary screen (AID 483;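 active means visual image review flags a hit and inhibition of aggregation exceeds 20%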;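 further: compound exposure lasted 3 days before fixation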;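 on nuclei count: percent of the per-plate median nuclei count of sample wells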). As to conditions: exon1htt(103Q)mCFP cell line, aggregate imaging, at 2 µM; inhibition of aggregation: stronger effect = higher value; nuclei count: measured here: cell count, toxicity.
The nature of assay [3]: endothelial E-selectin expression blockers – imaging, HUVEC, immunofluorescence, MLSMR starter and 10KST1 sets, primary screen (AID 487;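 active means visually confirmed hit in the image check and inhibition above 20%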;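 on inhibition: signal is fraction of cell area covered by stained E-selectin grains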;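 on nuclei count: 100% = median nuclei count of all wells on the same plate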). The conditions noted are these: HUVEC TNFalpha-induced E-selectin immunofluorescence imaging, at 2 µM; inhibition: stronger effect = higher value; nuclei count: measured here: cell number, toxicity.
A short description of assay [4]: Primary imaging screen for DUSP6 inhibitors that restore phospho-Erk in transfected HeLa cells, chemical complementation (AID 609;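 active means compounds giving at least 50% inhibition in the cell-based MKP-3 phosphatase rescue imaging test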;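 on inhibition: phospho-Erk level distribution per well compared with pooled transfected vehicle control wells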). The conditions noted are these: HeLa MKP-3 transfected, phospho-Erk imaging KS statistic, at 10 µM, cells stimulated with TPA for 15 min.
Assay [5] concerns the target Dual specificity protein phosphatase 6 (Homo sapiens) (UniProt Q16828). Described as above. As to conditions: HeLa MKP-3 transfected, phospho-Erk imaging KS statistic; at 10 µM; stronger effect = higher value; cells stimulated with TPA for 15 min.
Assay [6] has as its target Voltage-gated potassium channel subunit beta-2 (Rattus norvegicus) (UniProt P62483). As to the kind of experiment: inhibitors of rat Kvbeta2 reductase activity – biochemical, NADPH fluorescence, primary screen (AID 622;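 active means fluorescence slope higher than the sample average by over 3 SD, cut at about -0.22 in these data, passing the limit was not always enough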;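 further: slope of raw intensity against log time taken from 70 to 1610 s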). The conditions noted are these: recombinant KvBeta, 4-cyanobenzaldehyde reduction, at 10 µM, stronger effect = higher value.
For assay [7] the target is unchanged. The assay is described as follows: enhancers of rat Kvbeta2 NADPH turnover – biochemical, NADPH fluorescence, primary screen (AID 623;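 active means NADPH fluorescence slope more negative than the mean of all samples by about 3 SD, 99.7% confidence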;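 further: fluorescence intensity change per second fitted from 20 to 320 s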). As to conditions: Recombinant KvBeta, NADPH fluorescence decrease slope, 10 min; at 10 µM; stronger effect = lower value.
For assay [8], the target named is Alpha-2C adrenergic receptor (Homo sapiens) (UniProt P18825). The assay is described as follows: compounds altering alpha2C-coupled GIRK flux – cell-based, HEK293 alpha2C/GIRK1/2, thallium flux, primary screen (AID 624;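 active means fluorescence slope after compound addition differing from the mean of all screened samples at 99.7% confidence, in either direction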;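 further: slope of fluorescence ratio to pre-addition baseline per second over 15 to 24 s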). The conditions noted are these: thallium flux BTC fluorescence, at 10 µM, actives lie on both sides.
Assay [9] is described as follows: inhibitors of larval lipid processing in zebrafish, primary screen, whole organism, PED6 fluorescence, gall bladder and intestine (AID 686;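 active means a full or partial loss of lipid-probe fluorescence in the fish gall bladder, intestine or both, judged by eye; inactive means no fluorescence loss, or compound toxic to the fish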;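 further: larvae 5 to 7 days old with five fish per well; signal comes from phospholipase A2 cleavage of quenched PED6 carried via bile; overnight exposure to compound and PED6 before scoring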). The conditions noted are these: Zebrafish larvae PED6 lipid processing, fluorescence scoring; screened at 20 µM (by protocol).
A short description of assay [10]: loss of swimming-algae plug formation – whole organism, Chlamydomonas reinhardtii, WT vs cilia-less mutant, absorbance, 96-well, primary screen (AID 463189).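 Further: 0% = wild type cc124 cells in DMSO and 100% = ciliumless bld1 mutant cells.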 The conditions noted are these: Chlamydomonas reinhardtii gravitaxis, OD600 absorbance, 2 days; at 10 µM; stronger effect = higher value.
Assay [11] in a line: blockers of RIG-like receptor reporter activation – cell-based, Sendai virus stimulus, luciferase, 10K MLSCN set, TLR/RLR signaling modifier project, primary screen (AID 602276;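 active means inhibition at or above 50% at 10 µM; inactive means inhibition below 50%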;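 further: firefly luciferase from ISG56 promoter only with Renilla not read in this screen; 0% = Sendai virus plus DMSO and 100% = medium plus DMSO without virus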). As to conditions: HEK293 RL24 IRF3 luciferase reporter, at 10 µM, stronger effect = higher value. A general note: In a reporter assay the amount or activity of a reporter protein is the signal.
A short description of assay [12]: TLR3 IRF3 reporter activation blockers – cell-based, poly I:C stimulus, luciferase, 10K MLSCN set, primary screen (AID 602277;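 active means inhibition of the reporter signal at or above 50%; inactive means inhibition below 50%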). As to conditions: HEK293-TLR3 RL24 IRF3 luciferase reporter, at 10 µM, stronger effect = higher value.
[13] abbreviates: measured here: cell density z-score.
[14] abbreviates: measured here: nuclear c-Myc green intensity z-score.
The mark [15] stands for this setting: measured here: nuclear pErk red intensity z-score, stronger effect = higher value.

“And” between values parts separate entries of the source, which are not always exact repeats. Equal values may be shown once. The source made the active and inactive calls.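 How the source made its calls, unless noted: active means inhibition at or above 50% relative to wild type and mutant plate controls; inactive means inhibition below 50%.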

As usually defined, the inhibition is the drop in the measured response relative to a control, in per cent.

Alpha-2C adrenergic receptor (Homo sapiens), sequence (P18825 whole entry, looked up): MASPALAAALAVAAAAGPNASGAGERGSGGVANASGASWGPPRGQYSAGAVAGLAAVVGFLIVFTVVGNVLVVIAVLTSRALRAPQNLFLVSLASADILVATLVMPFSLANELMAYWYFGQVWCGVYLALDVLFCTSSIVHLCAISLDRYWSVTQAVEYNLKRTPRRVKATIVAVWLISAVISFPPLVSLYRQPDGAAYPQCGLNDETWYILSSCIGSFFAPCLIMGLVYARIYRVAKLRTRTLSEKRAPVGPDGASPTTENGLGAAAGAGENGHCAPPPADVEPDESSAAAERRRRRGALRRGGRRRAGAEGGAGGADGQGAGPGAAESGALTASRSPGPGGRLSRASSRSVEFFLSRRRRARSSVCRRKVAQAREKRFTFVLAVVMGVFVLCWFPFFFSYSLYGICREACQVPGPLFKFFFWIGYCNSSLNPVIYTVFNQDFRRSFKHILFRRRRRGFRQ
Dual specificity protein phosphatase 6 (Homo sapiens), sequence (Q16828 whole entry, looked up): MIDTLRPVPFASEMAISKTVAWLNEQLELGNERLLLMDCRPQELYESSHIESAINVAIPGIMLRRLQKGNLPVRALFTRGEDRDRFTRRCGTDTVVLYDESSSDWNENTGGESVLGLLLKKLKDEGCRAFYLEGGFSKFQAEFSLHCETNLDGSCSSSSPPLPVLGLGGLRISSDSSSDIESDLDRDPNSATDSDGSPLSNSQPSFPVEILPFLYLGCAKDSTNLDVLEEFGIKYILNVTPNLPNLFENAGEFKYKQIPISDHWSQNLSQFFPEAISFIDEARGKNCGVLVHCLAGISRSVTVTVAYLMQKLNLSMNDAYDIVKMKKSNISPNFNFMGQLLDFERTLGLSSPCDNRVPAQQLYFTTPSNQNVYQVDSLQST
Voltage-gated potassium channel subunit beta-2 (Rattus norvegicus), sequence (P62483 whole entry, looked up): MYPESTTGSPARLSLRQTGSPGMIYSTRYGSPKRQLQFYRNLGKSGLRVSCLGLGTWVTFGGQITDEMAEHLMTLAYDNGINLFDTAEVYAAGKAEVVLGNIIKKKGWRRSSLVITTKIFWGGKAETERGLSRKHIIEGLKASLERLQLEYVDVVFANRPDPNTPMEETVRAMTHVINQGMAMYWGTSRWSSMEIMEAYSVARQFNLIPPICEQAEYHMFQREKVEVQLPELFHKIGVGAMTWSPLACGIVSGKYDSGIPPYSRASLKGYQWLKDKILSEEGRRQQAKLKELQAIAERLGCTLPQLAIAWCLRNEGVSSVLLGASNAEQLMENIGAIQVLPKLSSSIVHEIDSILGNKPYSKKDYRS

`CCN(CC)CC#CCOC(=O)C(O)(c1ccccc1)C1CCCCC1` (stereo not given): the cell count in assay [1] came out at 506. Moreover, the inhibition is -6.6% (inactive) in [1]; 4.9% (inactive) in assay [3]; 5.42% (inactive) in assay [5]; 6.66% (inactive) and 16.9% (inactive) in [10]; 9.64% (inactive) in assay [11]; 30.4% (inactive) in assay [12]. Besides, the inhibition of aggregation in [2] is -15.9% (inactive). Further, the values for the nuclei count in assay [2] and in [3] were 97.3% and 112%, respectively. Further, the z-score was -0.442 in [4] (setting [13]), -0.591 in assay [4] (setting [14]) and 0.229 in assay [4] (setting [15]). Also, in assay [6], the fluorescence slope was -0.492 (inactive). Moreover, the NADPH fluorescence slope in assay [7] was -7.5e-05 (inactive). For the same molecule, in [8], the slope is 0.00459 (inactive). For the same molecule, in [9], the outcome was inactive.
With `CCN(CC)CCCC1(CN)OCCc2ccccc21` (stereo not given), the cell count in assay [1] came to 475. The inhibition in [1] was -12.9% (inactive); in assay [3], -55.8% (inactive); in [5], 17% (inactive); in [10], 24.5% (inactive); in [11] it was 5.61% (inactive); in [12], 50.5% (active). Moreover, the inhibition of aggregation in [2] is -31.3% (inactive). The nuclei count in [2] is 86.5%; in assay [3] it was 104%. In addition, the z-score was 1.04 in [4] (setting [13]), 0.0892 in [4] (setting [14]) and -0.524 in assay [4] (setting [15]). For the same molecule, in [6], the fluorescence slope was -0.378 (inactive). Further, the NADPH fluorescence slope in [7] is -6.2e-06 (inactive). Also, the slope in assay [8] was 0.00288 (inactive). For the same molecule, the molecule was called inactive in assay [9].
`O=C(O)CN(c1ccccc1)C1SC(=O)NC1=O` (stereo not given): the cell count in [1] is 606. In addition, the inhibition in assay [1] was -0.1% (inactive); in [3] it was -50.9% (inactive); in assay [5], 16.1% (inactive); in assay [10], 31.8% (inactive); in [11], 11.9% (inactive); in assay [12], 13.7% (inactive). In addition, the inhibition of aggregation in assay [2] was 5.9% (inactive). Besides, the nuclei count in assay [2] was 107%; in assay [3], 140%. The z-score is -0.0323 in assay [4] (setting [13]), -0.911 in assay [4] (setting [14]) and 0.397 in [4] (setting [15]). For the same molecule, the fluorescence slope in [6] is -0.506 (inactive). Besides, in assay [7], the NADPH fluorescence slope is -3.4e-05 (inactive). The slope in assay [8] is 0.00506 (inactive). Also, the call in assay [9] was inactive.
In the case of `Cn1c(=O)n(CCC(=O)O)c2ccccc21`, the cell count in assay [1] was 429. In addition, the inhibition in assay [1] was -3.4% (inactive); in [3] it was -65.4% (inactive); in assay [5], -9.7% (inactive); in assay [10] it was 1.78% (inactive); in assay [11], 16.2% (inactive); in [12] it was 22.9% (inactive). Moreover, in assay [2], the inhibition of aggregation is 7.9% (inactive). Also, the figures for the nuclei count in [2] and in [3] were 96.9% and 159%, respectively. Further, the z-score in [4] (setting [13]) is -0.862; in assay [4] (setting [14]), -1.01; in assay [4] (setting [15]), 0.787. Besides, the fluorescence slope in assay [6] is -0.405 (inactive). In addition, in [7], the NADPH fluorescence slope was -5.3e-05 (inactive). Moreover, the slope in assay [8] was 0.00491 (inactive). The result in [9] was inactive.
With `Cc1cc(C)n(CC(=O)n2c3c(c4ccccc42)CCCC3)n1`, the cell count in assay [1] is 515. For the same molecule, the inhibition in assay [1] is -6.5% (inactive); in [3], -92.5% (inactive); in [5], -1.98% (inactive); in assay [10], -0.753% (inactive); in assay [11] it was -7.05% (inactive); in [12], 1.75% (inactive). The inhibition of aggregation in assay [2] was 13.5% (inactive). Further, the nuclei count in assay [2] was 99.3%; in assay [3], 130%. Besides, the z-score in [4] (setting [13]) is -0.283; in [4] (setting [14]) it was 1.41; in assay [4] (setting [15]), 0.335. Besides, in [6], the fluorescence slope was -0.53 (inactive). For the same molecule, the NADPH fluorescence slope in assay [7] is -3.4e-05 (inactive). Further, the slope in assay [8] was 0.0062 (inactive). Further, the outcome in [9] was inactive.
